# Screening data from PubChem.
# The list is not random: actives were taken first. Their share in the collection is about 2.3%.
# CHO-K1 Ca PAM: counter-screen for M1 PAMs: effect in parental CHO-K1 cells | ATP EC20, Fluo-8 calcium fluorescence; 0% at ATP EC20, 100% at ATP max | hit rate 0.02% among 360,000 | activation, % at 3 µM;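 active means activation above the run cutoff, the mean activation of all test compounds plus 3 SD, cut at about 40% in these data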;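 further: peak over basal fluorescence ratio in a 140 s read after ATP addition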
# CHRM1 PAM: potentiates human M1 receptor response to acetylcholine; P11229; CHO-K1 hM1, Fluo-8 calcium fluorescence, ACh EC20; 0% = ACh EC20, 100% = maximal ACh; activation, % at 3 µM; hit rate 0.088% among 360,000; AID 588819; in the data active means activation above about 19%, passing the limit was not always enough
# Target sequence (P11229 whole entry, looked up): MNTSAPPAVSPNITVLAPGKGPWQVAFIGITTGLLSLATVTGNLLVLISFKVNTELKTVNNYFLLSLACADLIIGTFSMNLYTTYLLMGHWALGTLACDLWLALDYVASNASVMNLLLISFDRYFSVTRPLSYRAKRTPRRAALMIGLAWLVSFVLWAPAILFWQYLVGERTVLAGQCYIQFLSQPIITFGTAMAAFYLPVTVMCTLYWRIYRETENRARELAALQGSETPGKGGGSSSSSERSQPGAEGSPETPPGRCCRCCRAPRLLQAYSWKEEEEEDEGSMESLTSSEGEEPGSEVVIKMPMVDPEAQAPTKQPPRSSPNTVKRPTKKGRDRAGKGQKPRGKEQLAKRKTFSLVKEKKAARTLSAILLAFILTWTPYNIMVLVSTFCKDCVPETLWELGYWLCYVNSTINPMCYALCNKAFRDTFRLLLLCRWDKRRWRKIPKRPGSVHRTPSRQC
# M1 ag: activates human CHRM1 receptor; P11229; CHO-K1 hM1, Fluo-8 calcium fluorescence, agonist mode; 0% DMSO, 100% acetylcholine EC100; activation, % at 3 µM; hit rate 0.33% among 360,000; AID 588814;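 active means activation above the run's mean compound activation plus 3 SD, cut at about 16% in these data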;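 further: peak over basal fluorescence ratio within a 140 s kinetic read after compound addition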
# CHO-K1 Ca antag: nonselective inhibitor or artifact in parental CHO-K1 cells | ATP-induced calcium, Fluo-8 fluorescence | hit rate 0.6% among 360,000 | inhibition, % at 3 µM;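 active means inhibition above a per-plate cutoff, the plate's mean sample inhibition plus 3 SD, cut at about 24% in these data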;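 further: 0% = DMSO plus EC80 ATP and 100% = DMSO alone without ATP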
# CHO-K1 Ca ag: counter-screen for M1 agonists: effect in parental CHO-K1 cells. activation, % at 3 µM. AID 602248. hit rate 0.48% among 360,000. Fluo-8 calcium fluorescence; scaled to maximal ATP response, vehicle zero; in the data active means activation above about 15%;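 further: untransfected CHO-K1 host cells lacking M1 receptor as counterscreen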
# CHRM1 antagonist: human CHRM1 antagonism. CHO-K1 hM1, Fluo-8 calcium fluorescence, ACh EC80 antagonist. inhibition, % at 3 µM. hit rate 1.3% among 360,000. AID 588852;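 active means percent inhibition above its own plate's cutoff, namely the mean of that plate's compound wells plus 3 SD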;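 further: peak over basal fluorescence ratio during 140 s after agonist addition; 0% = ACh EC80 plus DMSO and 100% = DMSO alone without agonist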
# * marks the source's active call; other numbers are inactive results.
SMILES,CHO-K1 Ca PAM,CHRM1 PAM,M1 ag,CHO-K1 Ca antag,CHO-K1 Ca ag,CHRM1 antagonist
Cc1ccccc1-c1nc2cc(N)ccc2o1,17.1,6.6,-6.9,-8.4,1.2,-7.6
COc1ccc(OC)c(NC(=O)Cn2c(=O)n(CC3CCCO3)c(=O)c3cc(OC)c(OC)cc32)c1 (stereo not drawn),10.8,15.9,0.9,-4.0,0.0,-21.3
COc1ccc(S(=O)(=O)Nc2ccc3c(c2)C(=O)N([C@H](C)CO)C[C@H](C)[C@@H](CN(C)C(=O)Nc2c(C)noc2C)OCCCC[C@H](C)O3)cc1,21.7,-28.7,40.1*,-16.8,0.7,2.3
CC1CCN(CCCCOc2ccc(C(C)(C)C)cc2)CC1,-5.2,-28.7,-6.0,1.0,9.0,59.5*
COc1ccc2c(n1)Sc1nc3ccccc3nc1N2,7.8,-11.7,48.0*,28.1*,24.6*,32.6
Cc1ccc(OCC(=O)NNC(=S)NC(=O)C2CC2)c(C)c1,-17.1,3.1,1.1,1.7,5.1,-0.3
C=CCOc1ccc(/C=C/C(=O)OCC(=O)N(C)CC(=O)Nc2ccccc2Cl)cc1,-14.3,-5.4,-1.5,24.3*,2.1,12.5
Fc1ccc(-c2ccc3c(c2)C2CC3CCN2)cc1 (stereo not drawn),5.5,-30.0,-4.3,-2.1,4.6,39.3*
Cc1ccc(S(=O)(=O)Nc2ccc3c(c2)C(=O)N([C@@H](C)CO)C[C@@H](C)[C@@H](CN(C)S(=O)(=O)c2ccccc2)OCCCC[C@H](C)O3)cc1,-15.4,-3.9,-5.7,23.7*,-0.1,-2.3
CC12CCC(=O)N1C(C(=O)NNC(=O)COc1ccccc1F)CS2 (stereo not drawn),24.3,6.8,-2.2,-4.2,0.5,-5.5
CCN1CCN(CCCNC(=O)c2ccc(/C=C3/Sc4ccccc4N(Cc4ccccc4F)C3=O)cc2)CC1,18.1,-17.4,-3.4,-12.7,6.6,29.3*
Cc1ccc(C(=O)CSC2=C(C#N)C(c3ccco3)CC(=O)N2)c(C)c1 (stereo not drawn),16.3,-8.6,37.0*,1.3,15.7*,12.0
O=C(CN1C(=O)NC2(CCCCC2)C1=O)NCc1ccc2c(c1)OCO2,17.8,5.4,-4.6,-13.0,0.7,-0.8
CC(=O)Nc1ccc(NC(=O)COC(=O)c2ccc(S(=O)(=O)N(C)c3ccccc3)cc2)cc1,-1.7,-7.7,-5.1,-5.0,0.6,10.3
N#C/C(=C\c1ccccn1)c1nc2ccccc2s1,-11.5,-21.8,27.6*,34.4*,33.9*,26.3
CNC(=O)NC(=O)C(c1ccccc1)N(C)CC1COc2ccccc2O1 (stereo not drawn),15.4,8.9,-3.0,-10.6,0.8,-8.7
O=C(CCc1ccccn1)N1CCCC(Nc2ccc(F)cc2)C1 (stereo not drawn),17.8,4.2,-0.5,1.0,0.8,-4.8
CC(C)(C)NCc1cc(Cl)ccc1OCc1ccccc1F,15.7,0.8,-7.9,3.3,15.3*,2.9
COc1ccc(OCCOC(=O)Nc2ccccc2)cc1,3.6,-1.2,-3.6,3.8,0.8,30.8*
CCCn1nnnc1NCc1ccc(F)cc1,19.4,11.3,-6.9,9.9,14.2,-8.1
COC(=O)c1cccc(C(=O)N2CCC(CO)(Cc3ccccc3Cl)CC2)c1,9.7,-1.1,2.7,-8.3,6.9,1.3
CC(=O)Nc1ccc(C(=O)COC(=O)C2CCCCC2)c(F)c1,1.8,3.6,4.3,-9.0,4.4,-2.8
FC(F)Sc1ccc(-n2cc(-c3ccccc3)[n+]3c2CCC3)cc1,-12.9,-26.4,-12.2,5.2,0.0,69.7*
CN(C)/C=N/c1nc2nccc(-c3cccc(Cl)c3)n2n1,8.9,0.7,-12.5,5.6,21.3*,0.2
Cc1ccccc1N=C/C=C1\N(C)c2ccccc2C1(C)C,-8.0,-6.7,-1.3,19.6,0.5,25.2*
SMILES,CHO-K1 Ca PAM,CHRM1 PAM,M1 ag,CHO-K1 Ca antag,CHO-K1 Ca ag,CHRM1 antagonist
O=C(NCc1cc(C(F)(F)F)ccc1Cl)c1cccc2c1C(=O)c1ccc(N3CCCCC3)cc1S2(=O)=O,20.6,10.4,-1.7,-9.8,0.1,-7.4
CC(/C=N/n1c(-c2n[nH]c3c2CCC3)n[nH]c1=S)=C\c1ccco1,18.3,-26.5,-6.1,-9.3,0.2,67.1*
CC1(C(=O)Nc2ccc3c(c2)OCCO3)CCN1C(=O)C1(c2ccc(Cl)cc2)CC1 (stereo not drawn),-1.3,-5.0,-4.3,0.1,0.9,6.4
CCOC(=O)c1c(C)n(C)c2cc(-c3ccc(C)cc3)c(O)cc12,-15.9,-4.3,-4.0,27.7*,0.0,3.3
O=C(N/N=C1\CCCCc2ccccc21)c1ccccn1,-15.3,8.4,-12.7,29.4*,0.1,-4.3
CC(=O)c1ccc(OCCCN2CCCCC2)cc1,10.1,-19.7,-6.7,-8.8,-0.2,14.2
O=C1/C(=C/c2ccc(F)cc2)CCC1C1CCCC1 (stereo not drawn),-12.2,7.0,-3.2,24.0*,-0.4,-16.4
CC1=NN(c2ccccc2)C(=O)/C1=C\C=C1\N(C)c2ccccc2C1(C)C,2.0,-5.8,13.4,8.2,8.2,11.4
COc1cccc(CN2CC(C(=O)NCCc3nccs3)CCC2=O)c1 (stereo not drawn),20.0,9.6,-0.9,1.5,0.3,-15.7
O=C(CSc1nnc(COc2ccc(Cl)cc2)o1)N(c1ccccc1)C1CCS(=O)(=O)C1 (stereo not drawn),-7.8,0.7,-3.5,16.3,2.7,-1.5
NC(=O)c1ccc(SCC(=O)OCC(=O)N2CCN(C(=O)c3ccco3)CC2)c([N+](=O)[O-])c1,1.2,2.8,-3.9,-7.8,0.3,0.6
CCc1nnc(SCC(=O)NC2CCCCC2)nc1CC,28.4,14.6,-4.4,-19.6,1.2,-13.3
O=C(CCl)NN=C(c1ccccc1)c1ccccc1,-7.4,-5.0,-6.8,-4.2,2.9,2.7
Cc1cccc(OCC(=O)NCC(=O)N/N=C/c2cc(Br)ccc2OCc2ccccc2)c1,5.5,5.1,-9.0,14.1,18.4*,3.2
CCN1CCN(c2ccc(NC(=O)c3ccco3)cc2Cl)CC1,3.1,-10.5,-11.7,0.1,-0.2,16.7
CCN(CC)S(=O)(=O)c1ccc(=O)n(CC(=O)N2CCCc3cc(C)ccc32)c1,17.2,0.7,-5.7,-14.6,5.2,3.0
CCCN1C(=O)S/C(=C/c2ccc(N3CCOCC3)o2)C1=O,15.2,-3.7,18.0*,3.4,8.3,7.0
Cc1ccc(S(=O)(=O)N2C[C@H]3C(=O)C[C@@H](c4ccccc4F)N(S(=O)(=O)c4ccc(C)cc4)[C@H]3C[C@H]2c2ccccc2)cc1,-8.7,11.8,12.4,31.0*,-0.4,-6.0
CC1CCC(C(C)C)C(OC(=O)COC(=O)c2ccc(N)cc2)C1 (stereo not drawn),23.0,6.9,-7.8,-7.1,1.1,-5.2
CCCN(CC(=O)Nc1ccccc1C)C(=O)c1cccc(S(=O)(=O)N2CCc3ccccc3C2)c1,-14.5,-13.8,0.3,15.7,13.0,35.0*
Cc1ccc(C(=O)NC(=S)N2CCCCCC2)cc1,8.1,10.9,-4.4,-7.5,-0.7,-6.3
COc1cccc(S(=O)(=O)N(C)C[C@H]2OCc3cn(nn3)CCCC(=O)N([C@@H](C)CO)C[C@@H]2C)c1,17.9,8.2,3.2,10.3,0.4,-1.9
COC(=O)c1ccccc1NC(=O)NCc1ccncc1,19.9,7.2,-6.2,6.2,16.5*,-3.5
